# Rows were chosen to be rich in hits. Some 4.7% of all compounds tested hit in one or more screens of this group.
# Cav32 inh – Cav3.2 calcium influx blockers – cell-based, Fluo-4 calcium fluorescence, FDSS, MLSMR library, primary screen. Cav3.2-expressing cells; active compounds read low. B-score at 10 µM. actives 4% (n = 100,000). AID 449739, 2010;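 active = single-dose well whose peak fluorescence ratio is a statistical outlier from its plate by either plate-standardised score or position-corrected B-score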
# PLK1 kinase inh – human PLK1 kinase inhibitors, primary screen, biochemical, TR-FRET; actives 0.53% (n = 97,000); inhibition, % at 10 µM; AID 619, 2007; Serine/threonine-protein kinase PLK1 (Homo sapiens), P53350; recombinant PLK1 kinase, TR-FRET peptide phosphorylation;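 active = inhibition of 50% or more in the single-concentration screen; inactive = inhibition below 50%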
# Target sequence (P53350 whole entry, looked up): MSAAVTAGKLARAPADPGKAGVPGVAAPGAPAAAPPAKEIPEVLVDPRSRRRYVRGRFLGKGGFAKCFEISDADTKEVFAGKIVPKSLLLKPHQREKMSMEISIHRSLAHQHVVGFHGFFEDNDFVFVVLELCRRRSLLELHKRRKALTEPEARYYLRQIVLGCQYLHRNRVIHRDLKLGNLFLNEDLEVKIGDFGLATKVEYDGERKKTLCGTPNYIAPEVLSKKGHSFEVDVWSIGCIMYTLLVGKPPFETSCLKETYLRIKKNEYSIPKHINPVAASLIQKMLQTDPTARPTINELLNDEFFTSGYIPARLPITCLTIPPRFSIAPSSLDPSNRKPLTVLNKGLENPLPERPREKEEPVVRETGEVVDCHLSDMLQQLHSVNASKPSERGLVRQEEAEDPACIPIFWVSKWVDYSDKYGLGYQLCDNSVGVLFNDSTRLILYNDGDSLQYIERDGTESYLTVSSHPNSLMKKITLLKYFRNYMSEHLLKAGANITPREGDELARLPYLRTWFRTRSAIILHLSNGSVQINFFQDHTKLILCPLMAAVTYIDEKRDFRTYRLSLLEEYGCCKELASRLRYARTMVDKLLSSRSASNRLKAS
# sdo1 growth – growth rescue of sdo1-depleted yeast, primary screen, S. cerevisiae, bone marrow failure model | S. cerevisiae sdo1-depleted JHY4D growth rescue, OD600 30 h; active compounds read high; pdr5 snq2 efflux-pump mutant strain | z-score at 10 µM | actives 0.21% (n = 140,000);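 active = z-score above 3 at both the 24 hr and the 30 hr optical density reads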
# hDAT+cocaine – changed hDAT dopamine uptake under cocaine IC80, either direction, primary screen, cocaine antagonist project, cell-based, LLC-PK1 hDAT, [14C]-dopamine uptake, MLSMR. Sodium-dependent dopamine transporter (Homo sapiens), Q01959. LLC-PK1 hDAT cells, [14C]-dopamine uptake with cocaine IC80; actives deviate in either direction. B-score at 10 µM. actives 1.3% (n = 110,000). AID 449768, 2010;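 active = Z score or B-score, a plate-position-corrected score, falls beyond the plate's 99.7% confidence bounds, in either direction; inactive = both scores lie inside the 99.7% bounds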
# Plk1 PBD FP – Plk1 polo box domain binding inhibitors, primary screen, biochemical, fluorescence polarization; Plk1 PBD phosphopeptide binding; inhibition, %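 (tested at about 20 µM)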; actives 0.13% (n = 97,000); in the data active = inhibition above about 34%, passing the limit was not always enough
# PTK2B oligo ant – antagonists of Pyk2 self-association, primary screen, Q293 cells, FERM NanoBiT luminescence, HTS; Protein-tyrosine kinase 2-beta (Homo sapiens), Q14289; active compounds read low; z-score (the deposit names both 25 µM and 10 µM); actives 0.83% (n = 99,000);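 active = Z-score of -3 or lower, scaled per plate to the spread of control and sample wells; inactive = z-score above -3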;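 also: negative z-score means lost luminescence so less FERM oligomerization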
# Hits are given with their value; i = inactive; nt = not tested or not shown.
SMILES,Cav32 inh,PLK1 kinase inh,sdo1 growth,hDAT+cocaine,Plk1 PBD FP,PTK2B oligo ant
COc1cc(/C=C/C(=O)OCC(=O)N2CCc3ccccc3C2)ccc1O,nt,nt,i,nt,nt,nt
CCOC(=O)C(=CNCC(=O)O)C(=O)OCC,i,i,i,i,i,i
COc1ccc(NS(=O)(=O)c2ccc3c(c2)n(C)c(=O)n3C)cc1,-3.77,i,i,i,i,i
Cn1c(NC(=S)Nc2ccccc2)nc2ccccc21,nt,nt,i,nt,nt,nt
Cc1cccc(NC(=O)CSc2ncnc3nc[nH]c23)c1,i,55.4,i,i,i,i
COC(=O)CSc1nnc([C@H](Cc2ccccc2)NC(=O)OC(C)(C)C)o1,i,i,i,i,i,i
CN(Cc1ccccc1)Cc1nc2c(c(=O)n(C)c(=O)n2C)n1Cc1ccc(Cl)cc1,nt,i,i,i,i,i
C[n+]1ccccc1COc1ccc(C(C)(C)C)cc1,nt,nt,i,nt,nt,nt
Cc1ccccc1NC(=O)c1ccc(CN2CCc3ccccc3C2)cc1,-6.65,i,i,i,i,i
CCOCN(C(=O)Cn1c(COC)nc2ccccc21)c1c(C)cccc1CC,-3.3,i,i,i,i,i
CCN(CC(=O)Nc1ccccc1OC)C(=O)COc1ccc2ccccc2c1,nt,nt,i,nt,nt,nt
COc1ccc(S(=O)(=O)N(CC(=O)NC2CC2)c2ccc(C)cc2)cc1OC,i,i,i,i,i,i
Cc1c(N=Cc2ccco2)c(=O)n(-c2ccccc2)n1C,i,nt,i,i,nt,i
CCn1cc(C(=O)N2CCCC2)c(=O)c2cc(S(=O)(=O)N(C)C)ccc21,i,i,i,i,i,nt
Cc1nn(-c2cc(N3CCCCC3)ccc2[N+](=O)[O-])c(=O)c2ccccc12,i,i,i,i,i,-3.8
CSc1nc(N)nc(SCC(=O)Nc2ccc(Cl)cc2)c1C#N,i,i,i,i,i,i
CC(C)(C)C(=O)COC(=O)CNC(=O)c1ccc(Oc2ccccc2)cc1,-3.75,i,i,i,i,i
COC(=O)c1ccc2nc(C3CCCCC3)c3c(c2c1)CCC3,i,nt,nt,i,nt,nt
CCN(CC)S(=O)(=O)c1ccc(NC(=O)CN(c2cccc(C)c2)S(C)(=O)=O)cc1,-4.4,i,i,i,i,i
O=C(CNc1cc(S(=O)(=O)N2CCCC2)ccc1OCC(F)(F)F)Nc1ccc(SC(F)F)cc1,nt,nt,i,nt,nt,i
O=c1c2c(-c3ccco3)csc2nc(SCc2cn3cccnc3n2)n1-c1ccccc1,-4.4,i,i,i,i,i
COc1ccccc1NC(=O)CN1CCN(CC(=O)Nc2ccc3c(c2)OCO3)CC1,i,nt,i,-4.3,nt,i
CN(Cc1ccccc1)C(=O)CN(c1ccc(F)cc1)S(=O)(=O)c1ccc2c(c1)OCCO2,-5.04,i,i,i,i,i
Cc1ccc(N(Cc2ccco2)C(=O)c2cccc(S(=O)(=O)N(C)C)c2)cc1,-4.25,i,i,i,i,i
CCn1c(COc2ccccc2C)nnc1SCC(=O)CC(=O)Nc1ccccc1OC,-4.93,i,i,3.13,i,i
SMILES,Cav32 inh,PLK1 kinase inh,sdo1 growth,hDAT+cocaine,Plk1 PBD FP,PTK2B oligo ant
O=S1(=O)C=C(Sc2nc3ccccc3s2)c2ccccc21,i,nt,i,i,nt,nt
Cc1cc(C)nc(N2CCN(CC(=O)NCc3ccccc3)CC2)n1,i,i,i,i,i,i
Cc1ccccc1S(=O)(=O)Cc1ccc(C(=O)NCc2cccs2)o1,i,i,i,-8.35,i,i
COc1cc(C2c3c(-c4cc(Cl)c(C)cc4O)n[nH]c3C(=O)N2Cc2cccnc2)ccc1O (stereo not given),i,i,i,nt,i,-4.8
COC(=O)[C@@H]1C[C@H]2CC[C@H](O)C[C@H]2N1Cc1ccc(C)s1,i,nt,nt,i,nt,nt
C=CCOc1cccc(C2C(C(=O)c3ccc(C)o3)=C(O)C(=O)N2c2nccs2)c1 (stereo not given),-5.1,i,i,i,i,i
COc1ccc(CCN2C(=O)c3[nH]nc(-c4ccccc4O)c3C2c2cccc(Cl)c2)cc1 (stereo not given),i,i,i,i,i,-3.5
CCc1nc2ccccc2c(C(=O)OCC(=O)Nc2ccc(S(=O)(=O)N3CCOCC3)cc2)c1C,i,nt,i,i,nt,-4.4
O=S(=O)(c1ccc(Cl)cc1)N1CCCC1c1nc(-c2ccc(Cl)cc2)no1 (stereo not given),i,i,i,i,i,i
COc1ccc(S(=O)(=O)Cc2ccc(C(=O)N3CCN(c4ccccc4F)CC3)o2)cc1,i,63.3,i,i,i,nt
CCOC(=O)c1c(C)oc2ccc(OC(=O)COc3c(F)c(F)c(F)c(F)c3F)cc12,nt,nt,i,nt,nt,nt
Cc1cccc(NC(=O)CN2CCC(NC(=O)C3CCCCC3)CC2)c1C,nt,nt,i,nt,nt,nt
COc1cc(OC)c2c(-c3ccccc3)cc(=O)oc2c1C(CC(=O)N1CCCC1)c1ccc2c(c1)OCO2 (stereo not given),i,nt,nt,2.1,nt,nt
CC(CCc1ccccc1)NC(=O)CSc1nnnn1C (stereo not given),i,i,i,i,i,i
Cc1nc2c(Br)cc(Br)cc2cc1O,-5.1,i,i,i,i,i
N#CC(Cc1ccccc1OC(F)F)c1nc2ccccc2[nH]1 (stereo not given),nt,nt,i,nt,nt,nt
O=C(CSc1nnc(-c2ccco2)n1Cc1ccccc1)c1ccccc1,i,i,i,3.44,i,i
CN(Cc1ccccc1)c1nc2c(c(=O)[nH]c(=O)n2C)n1Cc1ccccc1,i,i,i,i,i,i
Cc1ccc(S(=O)(=O)c2c(C)cc(C)nc2Oc2cccc(C(F)(F)F)c2)cc1,-6.28,i,i,i,i,i
C=CCn1c(SCC(=O)NCC2CCCO2)nc2scc(-c3ccco3)c2c1=O (stereo not given),i,i,i,2.6,i,i
Cc1ccccc1NC(=O)C(=O)NCc1ccccn1,-4.53,i,i,i,i,i
OC(COCCOc1ccc(Br)cc1)CN1CCN(Cc2ccccc2)CC1 (stereo not given),nt,nt,i,nt,nt,nt
Cc1cc(C)n(C(=O)C23CC4CC(CC(C4)C2)C3)n1,-5.58,i,i,i,i,nt
CCN(CC)c1ccc2cc(-c3nc4ccccc4[nH]3)c(=O)oc2c1,-7.3,i,i,i,i,i
Cn1c(=O)c2c(nc(CN3CCN(c4ccccc4)CC3)n2CCc2ccccc2)n(C)c1=O,-5.7,i,nt,i,i,i
COc1cccc(Cn2cnc3c(NS(=O)(=O)c4ccc(Cl)cc4Cl)c(C)c(C)cc32)c1,-3.45,i,i,i,i,i
COc1cccc(Cn2cnc3c(NS(=O)(=O)c4cccc(Cl)c4Cl)c(C)c(C)cc32)c1,-5.39,i,i,i,i,i
CCCc1ccc(Oc2cn[nH]c2-c2ccc(O)cc2O)cc1,i,i,i,i,i,i
Clc1ccc(-c2nnc(CSc3nnc(-c4cccs4)n3Cc3ccccc3)o2)cc1,nt,nt,i,nt,nt,nt
